Measurements reported in PubChem BioAssay (NCATS).
Inconclusive results are not listed. Active and inactive are the calls of the source. Unless noted, calls follow the shape of the dose curve; as a rule, active = well fitted curve in the direction sought with a large enough effect; inconclusive = small, poorly fitted or top-dose-only effect, or another doubt; inactive = no such curve, though single readings can be large; an effect the other way counts as inactive or inconclusive. Where a SMILES comes first, the peptide text is derived from it.

Experiments:
[1] = target: Cytochrome P450 3A4 (Homo sapiens) (UniProt P08684); experiment: qHTS Assay for Activators of Cytochrome P450 3A4 (AID 885); also: potency is read from the fitted curve at half-maximal effect; nearly all actives have a fitted effect of over 65% in size
In short: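 Quantitative HTS format: compounds preincubated with 20nM human CYP3A4 and Luciferin-PPXE substrate at KM, reaction started by NADPH regeneration, stopped after 60 min, luciferase luminescence read 20 min later.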

[2] = system: Zika virus NS2B-NS3 protease; experiment: Primary screen GU AMC qHTS for Zika virus inhibitors (AID 1347154);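 also: 0% = no-inhibitor control and -100% = no-enzyme control; nearly all actives have a fitted effect of over 70% in size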
In short: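 Fluorogenic AMC-substrate cleavage by noncovalent NS2B-NS3 protease complex (25 nM, pH 8.0 Tris buffer with Tween 20) followed for 15 minutes at room temperature (~20% conversion). Percent inhibition from ex340/em450 signal change, fitted by 4-parameter Hill equation.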

[3] = target: Mitogen-activated protein kinase 10 (Mus musculus) (UniProt Q61831); experiment: JNK3 AlphaScreen Assay (AID 530; active = well fitted curve in either direction with a large enough effect, not every such curve was filed as active;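 also: kinase came from lysate of stimulated human HepG2 cells; signal reports phosphorylation of biotinylated GST-cJun 1-79 at Ser73 with 10 µM ATP; series mostly up to about 57 µM; % is scaled to controls: 0 for no effect and ±100 for the full control effect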)
In short: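 Room-temperature AlphaScreen kinase assay; pre-activated HepG2 lysate as JNK3 source, biotin-GST-cJun(1-79) substrate, 10 uM ATP, compound 15 min preincubation.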

[4] = target: Cytochrome P450 2D6 (Homo sapiens) (UniProt P10635); experiment: qHTS Assay for Inhibitors and Substrates of Cytochrome P450 2D6 (AID 891); also: potency is read from the fitted curve at half-maximal effect; nearly all actives have a fitted effect of over 60% in size
In short: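 Human CYP2D6 (5 nM) with 30 uM Luciferin-ME EGE (at Km) in 100 mM KPO4, compound preincubated 10 min, then NADPH regeneration system for 60 min at room temperature. Luciferin read by luminescence; normalized to 1.43 uM quinidine.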

[5] = target: Ubiquitin carboxyl-terminal hydrolase 1 (Homo sapiens) (UniProt O94782); experiment: Inhibitors of USP1/UAF1: Pilot qHTS (AID 504865);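 also: rhodamine fluorescence freed from ubiquitin-rhodamine substrate followed over time; top concentration of the series differs between compounds; % is scaled to controls: 0 for no effect and ±100 for the full control effect; nearly all actives have a fitted effect of over 35% in size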
In short: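 USP1/UAF1 complex at 1 nM preincubated 15 min at room temperature with compound, then Ub-Rho substrate added at 150 nM final. Fluorescence (480/540 nm) read kinetically in 50 mM HEPES pH 7.8, 0.5 mM EDTA, 1 mM TCEP, 0.1 mg/ml BSA, 0.01% Tween-20.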

[6] = target: DNA dC->dU-editing enzyme APOBEC-3G (Homo sapiens) (UniProt Q9HC16); experiment: qHTS for inhibitors of Vif-A3G interactions: Validation (AID 588379); also: 0% is about no effect
In short: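 HeLa cells stably expressing Vif and A3G-eYFP, 700 cells/well, incubated overnight at 37 deg C, then exposed to compound overnight at 37 deg C. Inhibition of Vif-mediated degradation read as increased yellow fluorescence (Ex 488/Em 500-530) by laser-scanning cytometry.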

[7] = Primary qHTS for small molecule stabilizers of the endoplasmic reticulum resident proteome: Secreted ER Calcium Modulated Protein (SERCaMP) assay (AID 1508630); also: % is scaled to controls: 0 for no effect and ±100 for the full control effect
In short: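 GLuc-SERCaMP-expressing SH-SY5Y cells, pretreated 16 h with compound, are challenged with thapsigargin to empty ER calcium stores; after 4 h, coelenterazine is added directly to the medium and luminescence is imaged.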

[8] = target: Lysosomal alpha-glucosidase (Homo sapiens) (UniProt P10253); experiment: Confirmation of Inhibitors and Activators of Purified Human alpha-Glucosidase (AID 2115; active = well fitted curve in either direction with a large enough effect)
In short: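 Purified human enzyme (4 nM) with 4-methylumbelliferyl-alpha-D-glucopyranoside (400 uM), compounds up to 77 uM, in citrate/phosphate buffer pH 5.0 with 0.005% Tween-20. After 20 min at RT, stopped at pH 10; fluorescence ex 365/em 440 nm; AC50 from Hill fits.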

[9] = system: Zika virus NS2B-NS3 protease (linked construct); experiment: Primary screen NINDS Rhodamine qHTS for Zika virus inhibitors (AID 1347160); also: potency is read from the fitted curve at half-maximal effect; nearly all actives have a fitted effect of over 55% in size
In short: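 Percent inhibition, normalized to uninhibited and enzyme-free controls, is fitted to a 4-parameter Hill equation. Fluorescence change comes from a 15-min cleavage of 1.5 microM bis-peptide Rhodamine110 substrate by 25 nM linked NS2B-NS3 at room temperature.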

[10] = HPAF-II Cancer Cell Toxicity qHTS against the NCATS CANVASS Library (AID 1347346); also: potency is read from the fitted curve at half-maximal effect; nearly all actives have a fitted effect of over 55% in size
In short: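 HPAF-II cells were seeded at 1000 cells/well, allowed to settle for 4 h at 37 degrees C, then exposed to compounds in an 11-point series for 72 h. Viability was read by CellTiter-Glo luminescence.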

[11] = OV-SAHO Cancer Cell Toxicity qHTS against the NCATS CANVASS Library (AID 1347348); also: potency is read from the fitted curve at half-maximal effect; nearly all actives have a fitted effect of over 55% in size
In short: (§1)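 ATP content after 72 h treatment, detected by CellTiter-Glo luminescence (15min room-temperature development), reflects cell viability. Wells contained 1000 cells and received compounds at 11 concentrations.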

[12] = Panc-1005 Cancer Cell Toxicity qHTS against the NCATS CANVASS Library (AID 1347349); also: potency is read from the fitted curve at half-maximal effect; nearly all actives have a fitted effect of over 60% in size
In short: as §1

[13] = U-118MG Cancer Cell Toxicity qHTS against the NCATS CANVASS Library (AID 1347351); also: potency is read from the fitted curve at half-maximal effect
In short: as §1

[14] = UWB1.289-WTBRCA1 Cancer Cell Toxicity qHTS against the NCATS CANVASS Library (AID 1347354); also: potency is read from the fitted curve at half-maximal effect
In short: (§2)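 Cells were seeded at 1000 per well and allowed to settle 4 hours at 37 degrees C before pin transfer of compounds as an 11-point series. Viability was read by CellTiter-Glo luminescence after 72 hours' exposure.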

[15] = HEK-293 Cancer Cell Toxicity qHTS against the NCATS CANVASS Library (AID 1347355); also: potency is read from the fitted curve at half-maximal effect; nearly all actives have a fitted effect of over 65% in size
In short: as §2

[16] = HEK293 18hr Apoptosis Induction qHTS against the NCATS CANVASS Library (AID 1347357); also: potency is read from the fitted curve at half-maximal effect
In short: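 HEK293 cells (500/well, DMEM + 10% FBS) treated with an 11-point series for 18 h at 37 degrees C. Caspase-3/7 activity read by Caspase-Glo luminescence after 15 min at room temperature.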

[17] = HEK293 24hr Apoptosis Induction qHTS against the NCATS CANVASS Library (AID 1347359); also: potency is read from the fitted curve at half-maximal effect
In short: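 Caspase-3/7 activation measured as luminescence from the DEVD-based Caspase-Glo reagent, 15 min at room temperature, following 24-hour compound treatment of HEK293 cells.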

[18] = HEK293 12hr Apoptosis Induction qHTS against the NCATS CANVASS Library (AID 1347361); also: potency is read from the fitted curve at half-maximal effect
In short: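 HEK293 cells (500/well) were exposed to an 11-point qHTS concentration series for 12 hours at 37 degrees C. Caspase-3/7 activity was then read by DEVD-substrate luciferase luminescence after 15 min at room temperature.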

[19] = target: Luciferin 4-monooxygenase (Photinus pyralis) (UniProt P08659); experiment: Firefly luciferase counterscreen qHTS: Assay Interference Panel against the NCATS CANVASS Library (AID 1347363); also: series mostly up to about 57 µM; 0% is about no effect
In short: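 Luminescence inhibition readout: compounds (11-point qHTS) sat 15 min at room temperature with substrate mix (0.013 mM luciferin and ATP), then firefly luciferase was added and signal read 5 min later.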

[20] = KB-8-5-11 Cancer Cell Toxicity qHTS against the NCATS CANVASS Library (AID 1347364); also: potency is read from the fitted curve at half-maximal effect; nearly all actives have a fitted effect of over 75% in size
In short: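 KB-8-5-11 cells (500/well) in DMEM + 10% FBS were exposed to compounds in an 11-point qHTS series for 72 hr at 37C, 5% CO2. Viability was read by CellTiter-Glo luminescence.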

[21] = KB-3-1 Cancer Cell Toxicity qHTS against the NCATS CANVASS Library (AID 1347366); also: potency is read from the fitted curve at half-maximal effect; nearly all actives have a fitted effect of over 75% in size
In short: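 KB-3-1 cells (500/well) in DMEM with 10% FBS were exposed to compounds for 72 h at 37C. Viability was read by CellTiter-Glo luminescence.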

[22] = G06 Cancer Cell Toxicity qHTS against the NCATS CANVASS Library (AID 1347368); also: potency is read from the fitted curve at half-maximal effect; nearly all actives have a fitted effect of over 60% in size
In short: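 G06 dog glioma cells seeded at 500 cells/well were exposed to compounds (11-point qHTS series) for 72 hr at 37C, 5% CO2; viability read as ATP content by CellTiterGlo luminescence.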

[23] = MCF7 Cancer Cell Toxicity qHTS against the NCATS CANVASS Library (AID 1347369); also: potency is read from the fitted curve at half-maximal effect
In short: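 MCF7 cells (500/well) were exposed 72 h at 37 °C to compounds in an 11-point series. Viability was read as ATP content by CellTiterGlo luminescence.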

[24] = J3T Cancer Cell Toxicity qHTS against the NCATS CANVASS Library (AID 1347371); also: potency is read from the fitted curve at half-maximal effect
In short: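 J3T dog glioma cells (500 cells/well) were exposed to compounds in an 11-point series for 72 hr at 37C, 5% CO2. Cytotoxicity was read as ATP content by CellTiterGlo luminescence.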

[25] = target: Nuclear receptor subfamily 1 group I member 3 (Homo sapiens) (UniProt Q14994); experiment: qHTS for Constitutive Androstane Receptor (CAR) Antagonist screened against the NCATS CANVASS Library (AID 1347372); also: potency is read from the fitted curve at half-maximal effect
In short: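 HepG2-CYP2B6-hCAR double-stable cells plated, 4hr attach; cpd pin-transferred; CITCO 50 nM final; 24hr 37C/5% CO2; CellTiter-Fluor 1hr (fluorescence), then ONE-Glo luminescence.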

[26] = target: Nuclear receptor subfamily 1 group I member 3 (Homo sapiens) (UniProt Q14994); experiment: qHTS for Constitutive Androstane Receptor (CAR) Agonist screened against the NCATS CANVASS Library (AID 1347373);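 also: every well also contained 1.5 µM PK11195 alongside the test compound; 0% is about no effect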
In short: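 HepG2 cells stably expressing hCAR and a CYP2B6-2.2kb luciferase reporter were treated for 24hr at 37C with compounds (11-point qHTS) in the presence of 1.5uM PK11195. Reporter activation was read by ONE-Glo luminescence.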

[27] = qHTS for Hypoxia signaling pathway (HIF-1) agonists against the NCATS CANVASS Library (AID 1347375); also: potency is read from the fitted curve at half-maximal effect
In short: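 HRE-bla ME-180 cells (beta-lactamase reporter under hypoxia responsive element) in 0.5% dialyzed FBS medium, 5 h at 37C, then compound 17 h, 11-point qHTS series. CCF4-AM FRET substrate 2 h RT; 460/530 nm emission read.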

[28] = 10-beta competent E. coli microbial cell viability qHTS against the NCATS CANVASS Library (AID 1347376); also: series mostly up to about 46 µM; 0% is about no effect
In short: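 10-beta competent E. coli (0.9 OD culture diluted to 0.2 OD) exposed to compounds in an 11-point qHTS series, incubated overnight at 37C, 5% CO2. Viability read as ATP by BacTiter-Glo luminescence after 20 min at room temperature.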

[29] = DH5-alpha competent E. coli microbial cell viability qHTS against the NCATS CANVASS Library (AID 1347377); conditions: outcome: dose series up to 46.1 µM; also: 0% is about no effect
In short: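 DH5-alpha E. coli suspension (0.9 OD culture diluted to 0.2 OD) exposed to compounds in an 11-point series, overnight at 37C, 5% CO2. Viability read as ATP by BacTiter-Glo luminescence after 20 min at room temperature.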

[30] = qHTS for Inflammasome Signaling Inhibitors: IL-1-beta AlphaLISA screen against the NCATS CANVASS Library (AID 1347379)
In short: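 Human THP-1 cells were pretreated 1 hr at 37 °C with compounds (up to 57.5 uM final), then stimulated with LPS (250 ng/mL final) and ATP (1.25 mM final). Secreted IL-1B was read by AlphaLISA after 16 hr.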

[31] = Inflammasome Signaling qHTS Counterscreen: IL-1-beta AlphaLISA counterscreen against the NCATS CANVASS Library (AID 1347381);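 also: cell-free check with purified IL-1β in medium and no THP-1 cells; series mostly up to about 57 µM; 0% is about no effect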
In short: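 To flag interference with the AlphaLISA read-out, a known amount of purified IL-1-beta (4 pg) replaced cell supernatant. Detection used anti-IL-1-beta acceptor beads, biotinylated antibody and streptavidin donor beads at room temperature.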

[32] = Secretion counterscreen for inhibitors of the SERCaMP assay screened against the NCATS CANVASS Library (AID 1347390)
In short: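 SH-SY5Y cells with constitutively secreted GLuc reporter, 1000 cells/well, treated 20 h at 37C with compounds at 0.001 - 77 uM final; secreted luciferase read as luminescence after coelenterazine; Brefeldin A as positive control.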

[33] = qHTS for activators of dead-cell proteases activity screened against the NCATS CANVASS Library (AID 1347392);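 also: luminescence from protease leaking out of membrane-damaged cells cleaving impermeant substrate; potency is read from the fitted curve at half-maximal effect; rising signal means more cytotoxicity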
In short: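 Compounds are pin-transferred onto attached HepG2 cells, giving 11 final concentrations. After 5 h at 37C, AAF-aminoluciferin reagent is added and luminescence is recorded at room temperature.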

[34] = Vero-766 cells viability qHTS against the NCATS CANVASS Library: Counterscreen for Zika virus inhibition assay (AID 1347394); also: potency is read from the fitted curve at half-maximal effect; nearly all actives have a fitted effect of over 60% in size
In short: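 Vero 766 cells (1000/well), without Zika virus, were exposed to compounds for 72 h at 37C. Viability was measured by CellTiter Glo luminescence. Media-only wells served as 100% inhibition.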

[35] = Redox Reaction Profiling qHTS: Assay Interference Panel against the NCATS CANVASS Library (AID 1347401);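 also: 100% = activation by 2 µM chloranil control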
In short: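 Cell-free redox surrogate: 5 uM resazurin + 200 uM DTT, 50 mM HEPES pH 7.3/50 mM NaCl; cpds pinned, 11-pt qHTS; Ex525/Em598 read t0 and t=15 min, dark.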

Nuclear receptor subfamily 1 group I member 3 (Homo sapiens), sequence (Q14994 whole entry, looked up): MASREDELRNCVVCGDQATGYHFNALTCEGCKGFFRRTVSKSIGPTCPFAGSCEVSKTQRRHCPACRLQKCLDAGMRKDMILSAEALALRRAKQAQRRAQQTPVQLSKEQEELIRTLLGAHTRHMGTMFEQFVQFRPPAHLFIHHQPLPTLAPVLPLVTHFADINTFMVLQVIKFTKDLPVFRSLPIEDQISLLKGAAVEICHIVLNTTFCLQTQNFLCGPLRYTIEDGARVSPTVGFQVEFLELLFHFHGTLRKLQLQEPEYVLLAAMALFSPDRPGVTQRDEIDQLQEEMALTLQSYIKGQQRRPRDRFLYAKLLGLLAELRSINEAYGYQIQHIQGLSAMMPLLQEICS
Luciferin 4-monooxygenase (Photinus pyralis), sequence (P08659 whole entry, looked up): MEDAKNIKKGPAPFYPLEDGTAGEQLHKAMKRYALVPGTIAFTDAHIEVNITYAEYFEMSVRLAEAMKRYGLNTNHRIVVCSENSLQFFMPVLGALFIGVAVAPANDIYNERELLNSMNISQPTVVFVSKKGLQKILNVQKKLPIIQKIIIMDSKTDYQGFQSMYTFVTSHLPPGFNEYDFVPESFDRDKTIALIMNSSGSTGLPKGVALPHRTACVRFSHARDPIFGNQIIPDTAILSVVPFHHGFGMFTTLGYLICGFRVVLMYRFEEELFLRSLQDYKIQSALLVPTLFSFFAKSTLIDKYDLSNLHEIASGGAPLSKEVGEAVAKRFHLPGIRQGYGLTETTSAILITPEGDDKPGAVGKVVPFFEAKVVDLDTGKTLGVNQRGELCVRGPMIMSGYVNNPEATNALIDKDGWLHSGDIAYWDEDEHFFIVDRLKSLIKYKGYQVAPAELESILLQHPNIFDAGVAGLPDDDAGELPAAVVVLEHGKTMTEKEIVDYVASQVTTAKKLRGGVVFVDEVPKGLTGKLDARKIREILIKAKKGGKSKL
DNA dC->dU-editing enzyme APOBEC-3G (Homo sapiens), sequence (Q9HC16 whole entry, looked up): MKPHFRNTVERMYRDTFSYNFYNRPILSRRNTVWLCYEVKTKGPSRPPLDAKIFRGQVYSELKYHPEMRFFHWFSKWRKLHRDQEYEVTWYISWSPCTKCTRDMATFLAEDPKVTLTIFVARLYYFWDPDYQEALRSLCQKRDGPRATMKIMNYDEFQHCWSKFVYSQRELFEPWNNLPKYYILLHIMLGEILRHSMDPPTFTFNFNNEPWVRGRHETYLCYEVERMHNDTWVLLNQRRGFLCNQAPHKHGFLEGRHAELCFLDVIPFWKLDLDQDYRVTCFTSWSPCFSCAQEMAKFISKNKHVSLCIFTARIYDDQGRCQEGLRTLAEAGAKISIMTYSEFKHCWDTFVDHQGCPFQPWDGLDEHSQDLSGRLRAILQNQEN
Cytochrome P450 3A4 (Homo sapiens), sequence (P08684 whole entry, looked up): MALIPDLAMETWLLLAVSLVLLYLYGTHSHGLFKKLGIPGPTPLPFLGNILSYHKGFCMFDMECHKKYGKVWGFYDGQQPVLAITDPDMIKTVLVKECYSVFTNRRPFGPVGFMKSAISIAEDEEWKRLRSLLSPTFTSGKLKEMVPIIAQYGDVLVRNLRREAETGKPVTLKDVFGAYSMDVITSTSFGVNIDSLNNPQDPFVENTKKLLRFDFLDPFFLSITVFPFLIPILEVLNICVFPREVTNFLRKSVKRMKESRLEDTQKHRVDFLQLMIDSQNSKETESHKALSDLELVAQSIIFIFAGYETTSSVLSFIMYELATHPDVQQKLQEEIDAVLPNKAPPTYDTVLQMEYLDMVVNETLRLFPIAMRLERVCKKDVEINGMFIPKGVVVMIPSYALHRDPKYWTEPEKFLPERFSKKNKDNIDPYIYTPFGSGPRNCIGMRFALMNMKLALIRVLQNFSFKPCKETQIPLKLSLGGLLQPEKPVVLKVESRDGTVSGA
Cytochrome P450 2D6 (Homo sapiens), sequence (P10635 whole entry, looked up): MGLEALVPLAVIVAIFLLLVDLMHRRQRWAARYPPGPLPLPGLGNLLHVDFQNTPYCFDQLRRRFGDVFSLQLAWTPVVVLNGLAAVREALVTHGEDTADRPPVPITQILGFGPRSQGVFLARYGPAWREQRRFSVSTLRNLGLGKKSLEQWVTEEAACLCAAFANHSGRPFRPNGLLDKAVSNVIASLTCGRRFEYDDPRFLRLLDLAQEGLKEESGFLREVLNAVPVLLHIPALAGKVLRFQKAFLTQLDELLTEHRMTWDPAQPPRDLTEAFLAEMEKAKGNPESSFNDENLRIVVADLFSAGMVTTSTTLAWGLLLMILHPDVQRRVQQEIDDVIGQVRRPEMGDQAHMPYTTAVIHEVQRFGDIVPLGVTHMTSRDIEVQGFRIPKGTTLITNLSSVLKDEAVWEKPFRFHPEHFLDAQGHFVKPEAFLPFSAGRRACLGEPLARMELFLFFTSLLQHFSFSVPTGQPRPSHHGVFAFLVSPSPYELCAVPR
Ubiquitin carboxyl-terminal hydrolase 1 (Homo sapiens), sequence (O94782 whole entry, looked up): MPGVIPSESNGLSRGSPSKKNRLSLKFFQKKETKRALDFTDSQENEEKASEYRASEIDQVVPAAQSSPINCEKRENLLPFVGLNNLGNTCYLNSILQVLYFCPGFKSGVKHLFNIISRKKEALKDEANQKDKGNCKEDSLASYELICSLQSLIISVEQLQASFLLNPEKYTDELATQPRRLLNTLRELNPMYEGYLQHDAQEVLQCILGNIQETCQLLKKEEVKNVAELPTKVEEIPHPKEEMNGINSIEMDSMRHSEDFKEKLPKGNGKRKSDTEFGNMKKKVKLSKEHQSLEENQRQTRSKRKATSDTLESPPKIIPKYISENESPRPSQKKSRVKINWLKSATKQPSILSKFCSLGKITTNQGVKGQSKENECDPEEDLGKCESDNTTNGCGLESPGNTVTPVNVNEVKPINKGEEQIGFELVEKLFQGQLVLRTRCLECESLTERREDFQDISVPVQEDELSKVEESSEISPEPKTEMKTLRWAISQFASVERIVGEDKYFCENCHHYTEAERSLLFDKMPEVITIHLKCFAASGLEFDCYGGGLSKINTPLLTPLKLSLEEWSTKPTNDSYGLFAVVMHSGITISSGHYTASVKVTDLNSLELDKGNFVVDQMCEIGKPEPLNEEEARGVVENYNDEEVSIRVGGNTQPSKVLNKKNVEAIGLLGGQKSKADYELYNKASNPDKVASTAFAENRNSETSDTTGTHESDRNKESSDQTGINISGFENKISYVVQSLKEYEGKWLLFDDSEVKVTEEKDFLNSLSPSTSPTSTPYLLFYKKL

O=C1Nc2ccccc2C2(CCN(CCc3ccc(C(F)(F)F)cc3)CC2)O1
inactive: Potency [2]
active: Potency [1] 7.94 µM

C[C@@H]1O[C@H](O[C@@H]2C[C@@H](O)[C@]3(CO)[C@H]4[C@H](O)C[C@]5(C)[C@@H](C6=CC(=O)OC6)CC[C@@]5(O)[C@@H]4CC[C@]3(O)C2)[C@@H](O)[C@H](O)[C@H]1O
active: Potency [4] 0.0501 µM
inactive: outcome [3] | Potency [5] | Potency [6] | Potency [2] | Potency [7]

O[C@H]1[C@H](O)[C@@H](O)CN2CC[C@H](O)[C@H]12
inactive: outcome [8] | Potency [2]

CC(C)C[C@H](NC(=O)[C@H](Cc1ccccc1)NC(=O)CNC(=O)[C@@H](NC(=O)[C@@H](N)Cc1ccc(O)cc1)[C@H](C)O)C(=O)N[C@H](C(=O)O)[C@H](C)O
inactive: activity change, negative = inhibition [7] -27.9% [at 3.88 µM]

C[C@H](N)C(=O)N[C@@H](C)C(=O)N[C@@H](Cc1ccccc1)C(=O)CCl (HELM PEPTIDE1{A.A.F.[ClC[*:1]]}$$$$V2.0)
inactive: Potency [7]

C[C@@H]1CC[C@@H](c2ccoc2)N2C[C@@]3(CC[C@@H]12)CS[C@@]1(CC[C@H]2[C@H](C)CC[C@@H](c4ccoc4)N2[C@@H]1O)C3
active: Potency [9] 31.1 µM | Potency [10] 2.98 µM | Potency [11] 5.94 µM | Potency [12] 5.3 µM | Potency [13] 8.41 µM | Potency [14] 8.38 µM | Potency [15] 7.43 µM | Potency [16] 8.33 µM | Potency [17] 10.5 µM | Potency [18] 8.33 µM | Potency [20] 8.33 µM | Potency [21] 8.33 µM | Potency [22] 7.43 µM | Potency [23] 11.7 µM | Potency [24] 9.35 µM | Potency [25] 8.31 µM | Potency [27] 8.38 µM | Potency [30] 8.63 µM | Potency [32] 12.2 µM | Potency [33] 11.7 µM | Potency [34] 7.41 µM
inactive: outcome [19] | outcome [26] | outcome [28] | outcome [29] | outcome [31] | Potency [35]
